Experimental data taken from PubChem BioAssay (EPA / NIEHS).
Results filed as inconclusive are left out. Activity calls are given as the source filed them. How the source made its calls, unless noted: active means hit-call score of the fitted dose curve at least 0.9, where 1 is the maximum; inactive means score below 0.9.

What was measured:
[1] = ACEA_ER_80hr: ACEA Biosciences xCELLigence Real-Time Cell Analysis on Estrogen Receptor Agonism for Proliferation (AID 2282667; active means hit-call score of the fitted dose curve at least 0.9, where 1 is the maximum); settings: T47D proliferation, impedance (xCELLigence), 80 h
How it was run: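 Real-time impedance growth kinetics of human T-47D breast cells read 80 h after dosing, gain-of-signal fitted relative to DMSO. Compounds: 1:4 serial series, top final concentration 100 uM, n = 2.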

[2] = ATG_CRE_CIS: Attagene CIS-FACTORIAL HepG2 Assay for human cAMP Responsive Element (CRE) binding protein 3 (AID 2282926); settings: HepG2 CRE cis-reporter, Attagene multiplexed mRNA; actives raise or lower the signal
How it was run: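 Endogenous transcription factor activity read via CRE-regulated reporter transcripts in transfected HepG2 cells. After 24 h exposure, RNA was reverse-transcribed, amplified, fluorescently labelled and sized by capillary electrophoresis; gain or loss fitted against DMSO.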

[3] = molecular target: CCAAT/enhancer-binding protein beta (Homo sapiens) (UniProt P17676); test: ATG_C_EBP_CIS: Attagene CIS-FACTORIAL HepG2 Assay for human CCAAT/Enhancer Binding Protein (C/EBP) beta (AID 2282927); settings: HepG2 Attagene cis-factorial transcription factor reporter; actives raise or lower the signal
Chain of CCAAT/enhancer-binding protein beta (Homo sapiens) (P17676 whole entry, looked up): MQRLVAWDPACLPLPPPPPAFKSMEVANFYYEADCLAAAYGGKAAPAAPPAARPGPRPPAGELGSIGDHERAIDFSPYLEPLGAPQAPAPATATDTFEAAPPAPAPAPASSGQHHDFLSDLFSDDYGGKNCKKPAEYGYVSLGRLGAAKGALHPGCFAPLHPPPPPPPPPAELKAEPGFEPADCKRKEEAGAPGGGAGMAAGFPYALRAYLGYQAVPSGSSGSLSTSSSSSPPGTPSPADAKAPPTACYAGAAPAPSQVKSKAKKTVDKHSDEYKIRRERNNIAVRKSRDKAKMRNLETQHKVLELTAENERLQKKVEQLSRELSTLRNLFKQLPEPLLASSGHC
How it was run: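 RT-PCR/capillary electrophoresis fluorescence of reporter mRNA, 24 h post-dose, in HepG2 cells carrying transfected cis-promoter reporter units. Bidirectional curve fitting against DMSO baseline captures gain or loss of signal.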

[4] = ATG_CMV_CIS: Attagene CIS-FACTORIAL HepG2 Assay for human CMV (Internal Marker) (AID 2282928); settings: HepG2 CMV promoter reporter, transcription factor profiling; actives raise or lower the signal;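 further: endpoint acts as a background internal control marker rather than a target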
How it was run: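 Readout: fluorescent reporter cDNA fragments separated by capillary electrophoresis after RT-PCR and HpaI cut. Cells: HepG2 carrying transfected cis-promoter reporter constructs, dosed 24 h. Endpoint serves as background internal-marker control, fit bidirectionally versus DMSO.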

[5] = ATG_DR4_LXR_CIS: Attagene CIS-FACTORIAL HepG2 Assay for human Liver X Receptor (LXR), DR4 submotif (AID 2282929); settings: HepG2 Attagene DR4 cis-reporter, mRNA transcription; actives raise or lower the signal
How it was run: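 Readout: reporter transcript fluorescence after RT-PCR and capillary electrophoresis, fitted bidirectionally against DMSO controls. Human HepG2 liver cells carried transiently transfected multiplexed reporter constructs; endogenous transcription factor activity measured 24 h post-dosing.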

[6] = molecular target: Aryl hydrocarbon receptor (Homo sapiens) (UniProt P35869); test: ATG_Ahr_CIS: Attagene CIS-FACTORIAL HepG2 Assay for human Aryl Hydrocarbon Receptor (Ahr) (AID 2282930); settings: HepG2 AhR cis-factorial reporter transcription; actives raise or lower the signal
Chain of Aryl hydrocarbon receptor (Homo sapiens) (P35869 whole entry, looked up): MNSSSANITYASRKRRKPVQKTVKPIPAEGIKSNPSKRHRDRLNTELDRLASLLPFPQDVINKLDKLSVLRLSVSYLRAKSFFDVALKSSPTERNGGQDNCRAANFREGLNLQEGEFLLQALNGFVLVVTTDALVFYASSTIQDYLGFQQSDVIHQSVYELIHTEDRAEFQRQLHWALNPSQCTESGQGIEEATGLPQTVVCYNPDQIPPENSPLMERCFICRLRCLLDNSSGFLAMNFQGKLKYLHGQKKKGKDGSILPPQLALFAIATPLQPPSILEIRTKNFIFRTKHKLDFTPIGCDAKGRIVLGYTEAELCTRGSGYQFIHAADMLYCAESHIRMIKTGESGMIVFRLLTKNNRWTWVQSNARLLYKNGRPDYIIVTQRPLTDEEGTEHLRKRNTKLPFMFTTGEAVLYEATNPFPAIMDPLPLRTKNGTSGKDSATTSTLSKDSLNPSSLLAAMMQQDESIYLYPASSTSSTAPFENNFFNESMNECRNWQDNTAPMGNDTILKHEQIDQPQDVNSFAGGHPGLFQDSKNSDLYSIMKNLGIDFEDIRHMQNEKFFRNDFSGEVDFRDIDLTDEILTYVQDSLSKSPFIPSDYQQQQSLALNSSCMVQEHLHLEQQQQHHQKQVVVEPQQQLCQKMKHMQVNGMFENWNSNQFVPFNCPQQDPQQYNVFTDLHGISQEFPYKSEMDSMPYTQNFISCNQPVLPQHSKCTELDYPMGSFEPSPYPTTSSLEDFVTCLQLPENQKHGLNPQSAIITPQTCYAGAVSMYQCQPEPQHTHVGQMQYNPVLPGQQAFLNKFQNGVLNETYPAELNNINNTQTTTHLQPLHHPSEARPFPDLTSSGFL
How it was run: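 HepG2 cells transiently transfected with cis-element-driven multiplexed reporter transcription units; endogenous transcription factor activity measured as reporter mRNA 24 h after dosing. RT-PCR, 6-FAM labelling, HpaI digestion, capillary electrophoresis; bidirectional fitting versus DMSO baseline.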

[7] = ATG_AP_1_CIS: Attagene CIS-FACTORIAL HepG2 Assay for human Activator Protein 1 (AP-1) (AID 2282931); settings: HepG2 Attagene cis-factorial AP-1 reporter mRNA; actives raise or lower the signal
How it was run: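 Reporter transcripts were measured 24 h after dosing by RT-PCR and capillary electrophoresis of fluorescent fragments. Cells: HepG2 carrying transfected cis-regulated reporter constructs reading endogenous factor activity. Gain or loss fitted against DMSO.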

[8] = ATG_AP_2_CIS: Attagene CIS-FACTORIAL HepG2 Assay for human Activator Protein 2 (AP-2) (AID 2282932); settings: HepG2 AP-2 cis-reporter, Attagene transcription factor profiling; actives raise or lower the signal
How it was run: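 Cells (HepG2) transfected with promoter-driven reporter constructs, treated 24 h. Total RNA reverse-transcribed, reporter cDNA PCR-amplified, FAM-labelled by primer extension, digested, resolved by capillary electrophoresis. Activity fitted both directions versus DMSO.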

[9] = ATG_BRE_CIS: Attagene CIS-FACTORIAL HepG2 Assay for human Bone Morphogenetic Protein (BMP) Response Element (BRE) (AID 2282933); settings: HepG2 BMP response element reporter, Attagene transcription factor profiling; actives raise or lower the signal
How it was run: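 HepG2 cells transiently transfected with multiplexed cis-element reporter units were dosed with chemical for 24 h. Reporter mRNA was measured by RT-PCR with fluorescent labelling, HpaI digestion and capillary electrophoresis; bidirectional fitting relative to DMSO.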

[10] = molecular target: Retinoic acid receptor alpha (Homo sapiens) (UniProt P10276); test: ATG_DR5_RAR_CIS: Attagene CIS-FACTORIAL HepG2 Assay for human Retinoic Acid Receptor Alpha (RARE), DR5 submotif (AID 2282934); settings: HepG2 Attagene cis-factorial RARE DR5 reporter, mRNA; actives raise or lower the signal;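 on AC50: reporter responds to endogenous RAR alpha beta and gamma in HepG2 not RARA alone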
Chain of Retinoic acid receptor alpha (Homo sapiens) (P10276 whole entry, looked up): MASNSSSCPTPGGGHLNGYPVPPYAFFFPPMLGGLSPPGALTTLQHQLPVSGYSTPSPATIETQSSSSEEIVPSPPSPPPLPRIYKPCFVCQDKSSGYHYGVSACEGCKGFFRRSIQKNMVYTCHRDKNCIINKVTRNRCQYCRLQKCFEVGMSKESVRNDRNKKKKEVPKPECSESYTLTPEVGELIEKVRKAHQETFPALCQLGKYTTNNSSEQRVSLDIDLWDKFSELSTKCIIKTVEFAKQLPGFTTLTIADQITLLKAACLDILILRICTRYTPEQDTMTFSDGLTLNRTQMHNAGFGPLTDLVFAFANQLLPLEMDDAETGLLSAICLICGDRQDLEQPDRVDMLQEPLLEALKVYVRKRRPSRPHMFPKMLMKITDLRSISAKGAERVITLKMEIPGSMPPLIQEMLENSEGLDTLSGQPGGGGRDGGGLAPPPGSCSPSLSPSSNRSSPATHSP
How it was run: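 HepG2 cells transiently transfected with multiplexed reporter units under cis (DR5 RARE) promoters, so endogenous transcription factor activity is measured. After 24 h compound exposure, reporter mRNA is quantified by RT-PCR with fluorescent labelling and capillary electrophoresis; bidirectional fitting versus DMSO.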

Row | SMILES | AC50 [1] | outcome [2] | outcome [3] | outcome [4] | outcome [5] | outcome [6] | outcome [7] | outcome [8] | outcome [9] | outcome [10] | outcome [1] | AC50 [4] | AC50 [5] | AC50 [2] | AC50 [3] | AC50 [7] | AC50 [9] | AC50 [10]
1 | N#Cc1ccc(C2CCCc3cncn32)cc1 (stereo unspecified) | 0.829 µM (active) | inactive | inactive | inactive | inactive | inactive | inactive | inactive | inactive | inactive |  |  |  |  |  |  |  | 
2 | CC1=CC=C(C(C)C)CC1 |  | inactive | inactive | inactive | inactive | inactive | inactive |  | inactive |  | inactive |  |  |  |  |  |  | 
3 | Oc1ccc(/C=C/c2cc(O)cc(O)c2)cc1 |  | inactive | inactive |  |  | inactive | inactive | inactive |  | inactive | inactive | 22.7 µM (active) | 100 µM (active) |  |  |  |  | 
4 | Cc1noc(NS(=O)(=O)c2ccc(N)cc2)c1C |  | inactive | inactive | inactive | inactive | inactive | inactive | inactive | inactive | inactive | inactive |  |  |  |  |  |  | 
5 | O=C(Oc1ccccc1)c1ccccc1O |  | inactive | inactive | inactive | inactive | inactive | inactive | inactive |  | inactive | inactive |  |  |  |  |  |  | 
6 | c1ccc(Nc2cccc3ccccc23)cc1 |  |  |  |  | inactive | inactive |  | inactive |  |  | inactive | 33.4 µM (active) |  | 48.3 µM (active) | 45.7 µM (active) | 53.7 µM (active) | 49.2 µM (active) | 33.4 µM (active)
7 | O=c1c(O)c(-c2ccc(O)cc2O)oc2cc(O)cc(O)c12 | 47.5 µM (active) | inactive | inactive | inactive | inactive | inactive | inactive | inactive |  | inactive |  |  |  |  |  |  |  | 
8 | CCCCC1C(=O)N(c2ccccc2)N(c2ccccc2)C1=O |  | inactive | inactive | inactive | inactive | inactive | inactive | inactive | inactive | inactive | inactive |  |  |  |  |  |  | 
9 | CC(=O)OCC=C(C)C |  | inactive | inactive | inactive | inactive | inactive | inactive | inactive | inactive | inactive | inactive |  |  |  |  |  |  | 
10 | CCCC1CCCC(=O)O1 (stereo unspecified) |  | inactive | inactive | inactive | inactive | inactive | inactive | inactive | inactive | inactive | inactive |  |  |  |  |  |  | 
11 | CCCCCCCO |  | inactive | inactive | inactive | inactive | inactive | inactive | inactive | inactive | inactive | inactive |  |  |  |  |  |  | 
12 | CC(C)(CO)COC(=O)C(C)(C)CO |  | inactive | inactive | inactive | inactive | inactive | inactive | inactive | inactive | inactive | inactive |  |  |  |  |  |  | 
13 | CC(=O)OC1CCCCC1 |  | inactive | inactive | inactive | inactive | inactive | inactive | inactive | inactive | inactive | inactive |  |  |  |  |  |  | 
14 | CC(c1cc(C(C)(C)C)cc(C(C)(C)C)c1O)c1cc(C(C)(C)C)cc(C(C)(C)C)c1O |  | inactive | inactive | inactive | inactive | inactive | inactive | inactive | inactive | inactive | inactive |  |  |  |  |  |  | 
15 | C[N+](C)(C)CCCNS(=O)(=O)C(F)(F)C(F)(F)C(F)(F)C(F)(F)C(F)(F)C(F)(F)C(F)(F)C(F)(F)F |  | inactive | inactive |  | inactive | inactive | inactive | inactive |  | inactive | inactive | 55.4 µM (active) |  |  |  |  |  | 
16 | C/C=C/C=C/CCCCCCCO |  | inactive | inactive | inactive |  | inactive |  | inactive |  | inactive | inactive |  | 183 µM (active) |  |  | 127 µM (active) | 156 µM (active) | 
17 | CN(C)Cc1cc(CN(C)C)c(O)c(CN(C)C)c1 |  | inactive | inactive | inactive | inactive | inactive | inactive | inactive |  | inactive | inactive |  |  |  |  |  |  | 
18 | Nc1ccnc(=O)[nH]1 |  | inactive | inactive | inactive | inactive | inactive | inactive | inactive |  | inactive | inactive |  |  |  |  |  |  | 
19 | COc1nccnc1CC(C)C |  | inactive | inactive | inactive | inactive | inactive | inactive |  | inactive | inactive | inactive |  |  |  |  |  |  | 
20 | O=C(C=Cc1ccccc1)OCCc1ccccc1 |  | inactive | inactive | inactive |  | inactive | inactive | inactive |  | inactive | inactive |  | 24.8 µM (active) |  |  |  |  | 
21 | CCCCCCCCCCCCCc1ccccc1 |  | inactive | inactive | inactive | inactive | inactive | inactive | inactive |  | inactive | inactive |  |  |  |  |  |  | 
22 | O=C(O)c1ccc2c(c1)C(=O)OC2=O |  | inactive | inactive | inactive | inactive | inactive | inactive | inactive |  | inactive | inactive |  |  |  |  |  |  | 
23 | O=C(O)C(F)(F)C(F)(F)C(F)(F)C(F)(F)C(=O)O |  | inactive | inactive | inactive | inactive | inactive | inactive | inactive | inactive | inactive | inactive |  |  |  |  |  |  | 
24 | COC(C=C(C)CCC=C(C)C)OC |  | inactive | inactive | inactive | inactive | inactive |  | inactive | inactive | inactive | inactive |  |  |  |  | 146 µM (active) |  | 
25 | CCOC(=O)OC(=O)OCC |  | inactive | inactive | inactive | inactive | inactive | inactive | inactive |  | inactive | inactive |  |  |  |  |  |  | 
26 | CC(C)=NNC(N)=S |  | inactive | inactive | inactive | inactive | inactive | inactive | inactive | inactive | inactive | inactive |  |  |  |  |  |  | 
27 | CCOC(=O)c1ccccc1C |  | inactive | inactive | inactive | inactive | inactive | inactive | inactive |  | inactive | inactive |  |  |  |  |  |  | 
